The values below come from PubChem BioAssay (NCI).

The panel holds about 79,000 compounds, 15% with a hit somewhere; the sample as a whole holds those more often. A number with no mark means an inactive call. Calls of active or inactive are those of the source. Rule as the data show it: active = growth inhibition above about 70%; inactive = the rest.

A short description of one experiment: NCI Yeast Anticancer Drug Screen. Data for the sgs1 mgt1 strain (AID 161).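 Also: 0% = growth of cultures given vehicle only.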 Conditions: S. cerevisiae sgs1 mgt1 strain, at 50.0 µM (retest, dose inferred, filed as 5.0), stronger effect = higher value. A digest of the protocol:
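Inhibition of yeast growth, normalised to vehicle-treated controls, is reported for a strain bearing genetic alterations in DNA damage repair.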
For `CC12CCC(=O)C=C1CCC1C2CCC2(C)C(c3cnc[nH]3)CCC12` (stereo not drawn), the growth inhibition was 82% (active).
Same read-out and setting: the figure for `COc1cccc(C2CC(C)(O)Oc3cc4c(cc32)OCO4)c1` (stereo not drawn) is 9%; for `N/C(=N\N=C\c1cc(I)cc(I)c1O)NO` it is 98% (active); for `Cc1ccc2nn(-c3ccc(O)cc3)nc2c1` it is 38%.
As to `COC(=O)C1=C(NC(=O)Nc2ccc(Cl)cc2)OC(C)(C)C1c1ccc(Cl)cc1` (stereo not drawn), the growth inhibition was 92% (active).
In the case of `CCCC/C=C\CCCCCCCCCC1=C(O)C(=O)C=C(OC)C1=O`, the growth inhibition was 91% (active).
On to `Cc1nn(C(=O)c2ccccc2O)c2c1C(c1ccco1)SC(N)=N2` (stereo not drawn), for which the growth inhibition was 64%.
In the case of `CC1=C(CO)C(=O)O[C@@H]([C@@H](C)[C@H]2CC[C@H]3[C@@H]4C[C@@H](O)C5=CC=CC(=O)[C@]5(C)[C@H]4CC[C@]23C)C1`, the growth inhibition was -6%.
On to `O=C(CNC(=O)Nc1ccc(NC(=O)NCC(=O)Nc2ccc(C3=NCCN3)cc2)cc1)Nc1ccc(C2=NCCN2)cc1`, for which the growth inhibition is -3%.

Staying with this experiment, now noted: S. cerevisiae sgs1 mgt1 strain, at 50.0 µM, stronger effect = higher value.
With `CCCCCCCCCCS(=O)(=O)Nc1ccc(C(=O)NN)cc1`, the growth inhibition was 89.5% (active).
Turning to `ON(C(=Nc1ccc(Cl)cc1)c1ccccc1)c1ccccc1`, the growth inhibition is 99% (active).
In the case of `Cc1ccc(-c2c(N)[n+]([O-])c3ccccc3[n+]2[O-])cc1`, the growth inhibition is 99.2% (active).
With `NC(=O)C12OC3CC(CC(C3)O1)O2`, the growth inhibition was 11.3%.
As for `C=C(C)[P+](C)(c1ccccc1)c1ccccc1`, the growth inhibition was 28.9%.
`CCC(C)SC1SCC2C(=O)N(C)C3(CC3C)C(=O)OCC(NC(=O)c3nc4ccccc4cc3O)C(=O)NC(C)C(=O)N(C)C1C(=O)N(C)C1(CC1C)C(=O)OCC(NC(=O)c1nc3ccccc3cc1O)C(=O)NC(C)C(=O)N2C` (stereo not drawn): the growth inhibition is 92.4% (active).
For `COc1ccc2ccc(=O)oc2c1CC=C(C)C`, the growth inhibition is 72.5% (active).
For the molecule `O=c1ccn(C2OC(COC(c3ccccc3)(c3ccccc3)c3ccccc3)C(O)C2O)c(=O)[nH]1` (stereo not drawn), the growth inhibition is 93.3% (active).
On to `O=C1C(=O)C(Cc2ccccc2)(c2ccccc2)C(=O)N1c1ccccc1` (stereo not drawn), for which the growth inhibition is 54.6%.
As for `CCC(O)C(O)(c1ccccc1)c1nc2ccccc2s1` (stereo not drawn), the growth inhibition is 14%.
For `c1ccc(-n2ncc3ccc4cccn4c32)cc1`, the growth inhibition was 55%.
`O=C(c1ccc([N+](=O)[O-])cc1)C(Br)C(Br)c1ccnc2ccccc12` (stereo not drawn): the growth inhibition is 98.9% (active).
On to `[Cl][Sn]1([Cl])[CH2]CC[CH2][Sn]([Cl])([Cl])[CH2]CC[CH2][Sn]([Cl])([Cl])[CH2]CC[CH2][Sn]([Cl])([Cl])[CH2]CC[CH2]1`, for which the growth inhibition is 87.5% (active).
In the case of `Nc1ccc(O)c(=O)cc1`, the growth inhibition was 62.2%.
As for `CC(C)c1cc(C(=O)[O-])c(O)c(C(C)C)c1.CC(C)c1cc(C(=O)[O-])c(O)c(C(C)C)c1.CC(C)c1cc(C(=O)[O-])c(O)c(C(C)C)c1.CC(C)c1cc(C(=O)[O-])c(O)c(C(C)C)c1.CC(C)c1cc(C(=O)[O-])c(O)c(C(C)C)c1.CC(C)c1cc(C(=O)[O-])c(O)c(C(C)C)c1.[Cu+2].[Mn+2].[Mn+2]`, the growth inhibition is 44.5%.
Consider `CC1=C(C(=O)Nc2cccc(C(F)(F)F)c2)C(c2ccccc2F)C(C(=O)Nc2cccc(C(F)(F)F)c2)=C(C)N1`, for which the growth inhibition is 85.9% (active).
The same measure, in the same setting: for `O=C(c1ccccc1)C(C(=O)c1ccccc1)c1ccc2ccccc2n1` the value was 63.5%; for `NC(=S)N1N=C2c3ccccc3CC[C@H]2[C@@H]1c1cccs1`, 80.6% (active).
Take `O=CC(O)CN1CCCC1` (stereo not drawn): the growth inhibition is 87.7% (active).
Regarding `CCCCCN(CCCCC)CC(C)(C)C(O)c1ccc(OC)c2ccccc12` (stereo not drawn), the growth inhibition is 52.5%.
The same measure, in the same setting: the figure for `CSC(=S)n1nc(-c2cccs2)c(N=Nc2ccccc2)c1C(F)(F)F` is 93% (active).
Regarding `CC(O)C1CCCC[N+]1(C)C` (stereo not drawn), the growth inhibition was 51.5%.
With `CCCCCCCCCCCC(=O)N(CCOC(=O)c1ccco1)CCOC(=O)c1ccco1`, the growth inhibition is 99.2% (active).
Same read-out and setting: the figure for `CCOC(=O)NC(=S)Nc1ccsc1` is 11%; for `O=C(O)c1ccc(C(O)(c2ccccc2)c2ccccc2)cc1` it is 98% (active); for `N#CSCCSCc1ccc(Cl)cc1` it is 99.4% (active).
On to `CN(/N=C\c1ccc(Cl)cc1)C(c1ccc(Cl)cc1)N(C)/N=C/c1ccc(Cl)cc1` (stereo not drawn), for which the growth inhibition is 80.2% (active).
With `CC(C)(C)[Si](C)(C)OCC1OC(n2cc(I)c(N)nc2=O)C(O[Si](C)(C)C(C)(C)C)C1O[Si](C)(C)C(C)(C)C` (stereo not drawn), the growth inhibition was 36.1%.
As for `O=C1C(=O)c2cc(Br)cc([N+](=O)[O-])c2-c2ccc(Br)cc21`, the growth inhibition is 97.1% (active).
